Source: PubChem BioAssay AID651812 (National Center for Advancing Translational Sciences (NCATS), 2012)
About 650 (31%) of roughly 2,100 compounds were called active. Another 16% or so got no clear call; they are omitted. This is one part of the list. A number with no mark means an inactive call. Calls follow the shape of the dose curve; as a rule, active = well fitted inhibition curve with a large enough effect; inconclusive = small, poorly fitted or top-dose-only effect; inactive = flat fitted curve, though single readings scatter.

experiment: qHTS for inhibitors of Vif-A3G interactions: Cherry picks; conditions: HeLa A3G-eYFP + Vif (tagged APOBEC3G with the HIV-1 protein that degrades it), 24 h; Potency: eYFP fluorescence increase; series mostly up to 36.9 µM; activity, negative = fluorescence increase: at the top concentration; also: nearly all actives have a fitted effect of over 80% in size; as to activity, negative = fluorescence increase: % of control where 0% means no effect
Procedure, shortened: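 HeLa cells stably expressing A3G-eYFP and Vif, cultured overnight then exposed to compounds at several concentrations for 24 hours at 37 C, 5% CO2; cellular yellow fluorescence (488 nm ex, 500-530 nm em) imaged on Acumen, MG132 positive control.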
Potency is read from the fitted curve at half-maximal effect.

Compound	activity, negative = fluorescence increase	Potency
COc1ccc2nc3sc(C(=O)Nc4cc(Cl)c(OC)cc4OC)cc3cc2c1	-23.5% [at 46.1 µM]	–
Cc1ccc2[nH]c(C)c(/C=C/c3cc[n+](C)cc3)c2c1	–	1.77 µM (active)
CCS(=O)(=O)Nc1cccc(C2=NN(C(=O)c3ccco3)C(c3ccco3)C2)c1 (stereo not drawn)	-1.87%	–
CCCN1C(=O)/C(=C\C=C2\N(CC)c3ccccc3C2(C)C)SC1=S	–	3.26 µM (active)
CCN(CC)c1ccc(/C=C/c2ccnc3ccccc23)cc1	–	23.1 µM (active)
O=c1[nH]c2cc(Br)cnc2nc1/C=C(\O)c1ccc(F)cc1	–	13 µM (active)
NC(=O)CSc1nc2c(sc3ccccc32)c(=O)n1CCCC(=O)NCC1CCCO1 (stereo not drawn)	-1.95% [at 46.1 µM]	–
COc1ccc2c(c1)/C(=C/c1cc(OC)c(OC)c(OC)c1)C(=O)N2	-0.665%	–
CCOC(=O)c1c(-c2ccc(C)cc2)csc1NC(=O)/C(C#N)=C/c1ccc(O)c(OC)c1	-17.2%	–
Cc1cc(/C=C/c2ccnc3ccccc23)ccc1N	–	18.4 µM (active)
COc1cccc(/C(O)=C/c2nc3ccc(C(=O)NCCc4cccc(C)c4)cc3[nH]c2=O)c1	–	11.6 µM (active)
O=[N+]([O-])c1cc(-c2nc(-c3ccccc3)no2)ccc1NCc1ccco1	–	10.3 µM (active)
COc1ccc(NC(=O)C2(C)Cc3c(-c4cccc(C(N)=O)c4)ccnc3O2)cc1 (stereo not drawn)	-5.15%	–
C=CCNc1nc(-c2ccccc2)c(C(=O)OCC)cc1C#N	-3.17%	–
COc1cccc(-c2ccc3c(N)c(C(=O)c4ccc(Br)cc4)sc3n2)c1	–	16.4 µM (active)
C/C(=N\NC(=S)NC(C)C)c1ccc(C(C)(C)C)cc1	-8.17% [at 46.1 µM]	–
COc1ccc(-c2ccc3c(c2)S(=O)(=O)c2cccc(C(=O)NCCOc4ccccc4)c2C3=O)cc1OC	–	12.5 µM (active)
Cc1ccc(NC(=O)c2ccc([N+](=O)[O-])s2)cc1S(=O)(=O)N1CCOCC1	3.79%	–
C=CCn1c(O)c(N=NC(=O)CNC(=O)c2ccco2)c2ccccc21	-8.63%	–
COc1ccc(-c2ccnc(-c3ccc(O)cc3)n2)cc1	-14.4%	–
CCCCN(CCCC)S(=O)(=O)c1ccc(C(=O)Nc2sc3c(c2C(N)=O)CCN(CC)C3)cc1	–	29.1 µM (active)
O=C(N/N=C/c1ccc([N+](=O)[O-])o1)c1cc(-c2ccc(-c3ccccc3)cc2)nc2ccccc12	-17.5%	–
CCN(CC)c1ccc2cc(-c3nc4ccccc4n3C)c(=O)oc2c1	–	16.4 µM (active)
O=[N+]([O-])c1cc(Cl)c2cccnc2c1O	-10.9% [at 46.1 µM]	–
C=CCN1C(=O)/C(=C\C=C2\N(C)c3ccccc3C2(C)C)SC1=S	–	0.651 µM (active)
COc1cc(/C=C/C(=O)c2ccc([N+](=O)[O-])o2)ccc1O	-11.6%	–

Compound	activity, negative = fluorescence increase	Potency
CC(=O)Nc1cc(-c2ccccc2CN(C)C)cn2c(-c3ccc(C(C)=O)cc3)cnc12	-11.7%	–
CN(C)c1ccc(/C=C/c2cnnc3ccccc23)cc1	–	20.6 µM (active)
C/C(=N\NC(=O)c1cc(-c2ccncc2)nc2ccccc12)c1ccc(N2CCOCC2)cc1	-12.7%	–
Cc1cc(N2CCN(C)CC2)ccc1NC(=O)c1c2c(nc3ccccc13)CCN(Cc1ccccc1)C2	0.0382%	–
Cc1sc2nc(SCC(=O)N3CCOCC3)[nH]c(=O)c2c1-c1ccccc1	8.43% [at 46.1 µM]	–
N#Cc1c(C(F)(F)F)cc(-c2cccs2)nc1SCC(=O)Nc1cccc(Cl)c1	-1.81% [at 46.1 µM]	–
O=C(Nc1nnc(-c2ccc3c(c2)CCCC3)o1)c1c(F)cccc1F	10.8% [at 46.1 µM]	–
O=C1C=C(Nc2ccc(Cl)cc2Cl)CC(c2ccco2)C1 (stereo not drawn)	-16.1%	–
Cc1ccc(C(=O)NC(=C(Cl)Cl)S(=O)(=O)c2ccccc2)cc1	-9.1%	–
COc1cc(/C=C(\C#N)c2nc3ccccc3[nH]2)cc(Cl)c1OCc1ccccc1Cl	–	18.4 µM (active)
CCN(CC)c1ccc(/C=N/NC(=O)c2ccco2)cc1	-18.9%	–
CCOC(=O)/C=c1/s/c(=C/c2ccc3cc(OC)ccc3c2)c(=O)n1CC(=O)NCC1CCCO1 (stereo not drawn)	–	18.4 µM (active)
CC1CC(C)CN(CC(=O)c2c[nH]c3ccccc23)C1 (stereo not drawn)	–	18.4 µM (active)
CC(C)C1C(=O)N(Cc2cn(CCC3OCCCO3)nn2)CCS(=O)(=O)N1Cc1ccc(-c2cccc(CO)c2)cc1 (stereo not drawn)	-11.4%	–
Cc1cc2nc3s/c(=C/c4ccc(-c5ccccc5C(=O)O)o4)c(=O)n3c2cc1C	–	20.6 µM (active)
CCOc1cc(S(=O)(=O)NCc2ccc(OC)cc2)c(OCC)cc1-n1cnnn1	-7.38%	–
Cc1cc(C)cc(Oc2nc(C(F)(F)F)nc3ccccc23)c1	-7.3%	–
Nc1[nH]c2cc([N+](=O)[O-])ccc2c1-c1ccccn1	–	8.2 µM (active)
Cc1cc(C)c2nccc(/C=C/c3ccc(N(C)C)cc3)c2c1	–	16.4 µM (active)
Cc1ccc2c(/C=C/c3c[nH]c4ccccc34)ccnc2c1C	–	3.26 µM (active)
COc1ccc(C(=O)c2sc3nc4c(c(C(F)(F)F)c3c2N)CN(C(C)=O)CC4)cc1OC	–	18.4 µM (active)
CCOC(=O)c1c(C)[nH]c(C(=O)N/N=C/c2cccc(OC)c2)c1C	-2.35%	–
O=C(Cn1ncc(Cl)c(Cl)c1=O)NCC1CCCCC1	-8.17%	–
CCn1c(=O)c2cc(C(=O)NCCCOC)sc2c2ccccc21	-7.54%	–
Cc1cc(/C=C2\SC(=S)N(Cc3ccco3)C2=O)c(C)n1-c1cccnc1	–	23.1 µM (active)
CCN(CC)C(=O)Cn1c(=O)n(-c2ccccc2)c(=O)c2c3c(sc21)CCC3	11.4% [at 46.1 µM]	–

Compound	activity, negative = fluorescence increase	Potency
CCOCCC(=O)Nc1ccc2c(c1)c(=O)n(C)n2C/C=C/c1ccccc1	0.9%	–
COc1ccc(NC(=O)C2Cc3c(-c4ccc(NC(C)=O)cc4)ccnc3O2)cn1 (stereo not drawn)	-12.1%	–
CCCN1C(=O)/C(=C/C=C2\N(CC)c3ccccc3C2(C)C)SC1=S	–	3.96 µM (active)
Cc1ccc2nc(-c3ccccn3)c(NC3CCCC3)n2c1	9.97% [at 46.1 µM]	–
COc1cc(-c2noc(C)c2C#Cc2ccc(N)cc2)cc(OC)c1OC	-3.97%	–
CN(C)c1ccc(/C=C/C=C/c2ccnc3ccccc23)cc1	–	5.8 µM (active)
COc1ccccc1N1C(=O)C2C(C(=O)c3ccccc3)=NN(c3ccc(C)cc3)C2C1=O (stereo not drawn)	-26.3%	–
COc1ccc(/C=C/C(=O)c2ccc([N+](=O)[O-])o2)cc1	-6.52%	–
Cc1cc(/C=N/NC(=O)c2cc3ccccc3o2)c(C)n1C	-0.301%	–
CN(CC(=O)Nc1ccc(Cl)c(C(F)(F)F)c1)C(=O)c1ccc(S(=O)(=O)N2CCOCC2)cc1	-0.993%	–
Cc1c(/C=N\NC(=O)c2cc3ccccc3o2)c2ccccc2n1C	-6.08%	–
Cc1ccnc(NC(=S)NC(=O)/C=C/c2ccco2)c1	-1.03%	–
Cc1cc(-c2nc(C)c(C(=O)NN)s2)no1	-0.0599%	–
COc1cccc(Cn2c(-c3nonc3N)nc3ccccc32)c1	-12.7%	–
N#C/C(=C\c1ccc(N2CCOCC2)o1)C(=O)NC1CCCCC1	–	15.8 µM (active)
C=CCNc1nc2cc(-c3cccc(Cl)c3)sc2c(=O)n1C	0.835%	–
O=C1CC(c2ccccc2F)c2cc3c(cc2N1)CCC3 (stereo not drawn)	-7.87%	–
O=[N+]([O-])/C=C\c1ccc(N2CCCC2)c(F)c1	-7.46% [at 46.1 µM]	–
CCN(C)c1ccc(/C=N\n2nnnc2N)cc1	-4.68%	–
CC1(C(=O)NCc2ccco2)Cc2c(-c3ccc(C(N)=O)cc3)ccnc2O1 (stereo not drawn)	-4.41%	–
Cc1ccc(CNC(=O)c2cccc3c2C(=O)c2ccc(N4CCC(C)CC4)cc2S3(=O)=O)cc1	–	20.6 µM (active)
Cc1ccc2ccc3c(c2n1)NS(=O)(=O)c1ccc(C(F)(F)F)cc1-3	-3.25% [at 46.1 µM]	–
CC(C)(C)OC(=O)NCc1ccc(NC(=O)c2nc[nH]c2C(=O)NCCCNC(=O)c2[nH]cnc2C(=O)Nc2ccc(CNC(=O)OC(C)(C)C)cc2)cc1	-19.8%	–
C=CCN1C(=O)c2ccc(C(=O)N(CC(C)C)c3c(N)n(CCCC)c(=O)[nH]c3=O)cc2C1=O	-5.71%	–
CC(C)COc1ccc(C(=O)N/C(=C/c2cccc([N+](=O)[O-])c2)C(=O)O)cc1	-7.22%	–
Cn1c2ccccc2c2ccc3c(c21)C(=O)C=CC3=O	-5.19% [at 46.1 µM]	–

Compound	activity, negative = fluorescence increase	Potency
O=C1S/C(=C/c2ccc(N3CCOCC3)o2)C(=O)N1Cc1ccc(F)cc1	–	2.8 µM (active)
CN(C)c1ccc(/C=C/c2ccnc3ccccc23)c(N)c1	–	18.4 µM (active)
COc1ccc(/C=C/c2ccnc3ccccc23)c(OC)c1	-24.9% [at 46.1 µM]	–
COc1cc(Nc2nc3ccccc3n3nnnc23)cc(OC)c1OC	–	20.6 µM (active)
FC(F)(Cl)c1nnc2ccc(Cl)nn12	-7.87%	–
N#C/C(=C\c1ccccc1[N+](=O)[O-])C(=O)NCc1ccccc1	0.838% [at 46.1 µM]	–
Cc1cc2nc3c(=O)n(Cc4ccccc4)c(=O)[nH]c3nc2cc1N	–	6.27 µM (active)
O=C(O)c1ccc(N/N=C/C(Br)=C/c2ccccc2)cc1	-6.93%	–
COc1cc2c(cc1OC)CN(C(=O)/C=C/c1cccs1)CC2	-5.73%	–
COc1ccc(N=Cc2sc(O)c3ccccc23)cc1	–	12.5 µM (active)
CNC(=O)C(Sc1nc(C)nc2c1oc1ccccc12)C(C)=O (stereo not drawn)	-5.85%	–
Cc1ccc(NC(=O)CSc2ccccc2NC(=O)c2cccc(Cl)c2)cc1Cl	2.74% [at 46.1 µM]	–
O=C1NC(c2ccc(Br)cc2)Nc2ccccc21 (stereo not drawn)	-8.49%	–
CCOc1cc(/C=C/C(=O)c2ccc(OC)c(CN3CCOCC3)c2)cc(Br)c1O	–	18.4 µM (active)
O=C(c1ccccc1)C(CN1CCCCC1)c1ccccc1 (stereo not drawn)	-1.48%	–
COC(=O)c1sc(NC(=O)c2ccc([N+](=O)[O-])o2)c(C#N)c1C	-13.6%	–
O=C1c2ccccc2C(=O)c2c(/C=C/N3CCCCC3)ccnc21	–	18.4 µM (active)
COc1ccc(Cn2c(=O)cc(N)n(-c3ccccc3C)c2=O)cc1	-10.8%	–
Cc1ccc(-c2nc3ncccc3o2)cc1NC(=O)c1ccc([N+](=O)[O-])o1	0.107% [at 46.1 µM]	–
COc1cccc(/C=N/NC(=O)c2[nH]nc3c2CCc2ccccc2-3)c1	-3.68%	–
COc1ccc(-c2nc3cnccn3c2NC2CCCCC2)cc1-c1cccc(Cl)c1	-13.1% [at 46.1 µM]	–
CCn1c2ccccc2c2c3ncc4cccn4c3ccc21	–	23.1 µM (active)
COc1cc(C2c3cc4c(cc3OC(C)(N3CCCC3)C2C)OCO4)cc(OC)c1OC (stereo not drawn)	-11.6%	–
COc1ccccc1-c1c(C#N)c(N)nc2c1CCc1ccccc1-2	0.0212%	–
CCN1CCN(c2c(/C=C3\SC(=S)N(Cc4ccco4)C3=O)c(C)c(C#N)c(=O)n2C)CC1	–	18.4 µM (active)
